What was measured:
Experiment in all cases: DAPPL (digital affinity profiling via proximity ligation, sequencing); 10 mM Tris-HCl pH 7.5, 50 mM NaCl, 1 mM DTT, 4% glycerol, room temperature, 30 min; GST-TFs on glutathione beads, 16-mer random dsDNA library, 0.1% formaldehyde crosslink after washing; high values mean tight binding
[1] = target: T1, FEV (Homo sapiens, UniProt Q99581 1-238); conditions: protein: recombinant; tags: N-terminal GST; dsDNA, one strand shown
T1 sequence: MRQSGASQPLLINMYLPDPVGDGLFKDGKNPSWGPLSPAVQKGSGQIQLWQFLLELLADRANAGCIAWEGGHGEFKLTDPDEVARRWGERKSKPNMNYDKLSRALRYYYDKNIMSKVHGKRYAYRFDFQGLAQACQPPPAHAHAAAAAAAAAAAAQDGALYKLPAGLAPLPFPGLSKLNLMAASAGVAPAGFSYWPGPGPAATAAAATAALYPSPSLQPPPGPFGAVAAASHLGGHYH
Outline: (§1)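 In yeast, human transcription factors were expressed with a GST fusion, then pulled down on glutathione beads and given DNA barcodes. Pooled with a tag-only sample, they were exposed to 200 nmole of a 16-mer random double-stranded DNA library (Tris/NaCl/DTT/glycerol buffer, room temperature, 30 min), washed, crosslinked with 0.1% formaldehyde, proximity-ligated using BsaI/T4 ligase for 1 h at 37 °C, PCR-amplified and read on an Illumina NextSeq500. Each hexamer's frequency of reads for a factor, divided by the matching frequency for the tag-only sample, gives the binding signal.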

[2] = target: ETV5 (Homo sapiens, UniProt P41161 1-510); conditions: protein: recombinant; tags: N-terminal GST; dsDNA, one strand shown
ETV5, sequence (P41161 whole entry): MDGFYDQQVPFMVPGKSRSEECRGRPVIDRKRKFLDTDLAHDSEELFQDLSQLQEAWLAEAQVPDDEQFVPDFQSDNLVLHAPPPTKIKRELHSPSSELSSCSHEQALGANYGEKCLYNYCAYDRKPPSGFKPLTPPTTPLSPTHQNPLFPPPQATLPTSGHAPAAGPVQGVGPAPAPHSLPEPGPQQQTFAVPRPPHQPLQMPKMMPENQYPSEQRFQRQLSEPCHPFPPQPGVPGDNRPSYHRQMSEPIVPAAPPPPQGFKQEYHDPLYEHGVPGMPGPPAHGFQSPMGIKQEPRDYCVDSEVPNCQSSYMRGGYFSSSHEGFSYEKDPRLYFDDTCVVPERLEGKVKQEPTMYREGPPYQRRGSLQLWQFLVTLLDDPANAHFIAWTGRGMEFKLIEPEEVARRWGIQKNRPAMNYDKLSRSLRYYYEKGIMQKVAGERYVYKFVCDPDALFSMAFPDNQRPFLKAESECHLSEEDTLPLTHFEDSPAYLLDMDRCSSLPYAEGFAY
Outline: as §1

[3] = target: HSF1 (Homo sapiens, UniProt Q00613 1-529); conditions: protein: recombinant; tags: N-terminal GST; chain copies: 3; dsDNA, one strand shown
HSF1, sequence (Q00613 whole entry): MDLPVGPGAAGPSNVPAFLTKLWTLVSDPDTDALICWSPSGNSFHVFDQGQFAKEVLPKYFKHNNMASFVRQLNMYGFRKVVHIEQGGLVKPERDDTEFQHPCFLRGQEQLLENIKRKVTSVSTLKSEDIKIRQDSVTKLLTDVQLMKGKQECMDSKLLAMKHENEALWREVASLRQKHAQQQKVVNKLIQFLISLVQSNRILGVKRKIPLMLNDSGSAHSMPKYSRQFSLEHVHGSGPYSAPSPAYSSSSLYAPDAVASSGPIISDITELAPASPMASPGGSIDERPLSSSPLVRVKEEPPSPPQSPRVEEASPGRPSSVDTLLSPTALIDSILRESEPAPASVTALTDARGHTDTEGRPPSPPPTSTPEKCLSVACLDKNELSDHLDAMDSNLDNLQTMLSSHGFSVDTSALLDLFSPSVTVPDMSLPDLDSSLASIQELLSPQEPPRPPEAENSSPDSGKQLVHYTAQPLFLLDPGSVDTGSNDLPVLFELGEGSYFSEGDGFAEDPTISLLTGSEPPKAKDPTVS
Outline: as §1

[4] = target: T2, SPIC (Homo sapiens, UniProt Q8N5J4 1-248); conditions: protein: recombinant; tags: N-terminal GST; dsDNA, one strand shown
T2 sequence: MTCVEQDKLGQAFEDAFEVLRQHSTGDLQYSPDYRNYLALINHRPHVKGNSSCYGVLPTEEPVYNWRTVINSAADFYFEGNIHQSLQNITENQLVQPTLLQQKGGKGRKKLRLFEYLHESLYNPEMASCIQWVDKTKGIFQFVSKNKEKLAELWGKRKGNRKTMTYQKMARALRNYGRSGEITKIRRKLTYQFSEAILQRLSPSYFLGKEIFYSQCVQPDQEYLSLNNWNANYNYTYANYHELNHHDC
Outline: as §1

[5] = target: ELF4 (Homo sapiens, UniProt Q99607 1-663); conditions: protein: recombinant; tags: N-terminal GST; dsDNA, one strand shown
ELF4, sequence (Q99607 whole entry): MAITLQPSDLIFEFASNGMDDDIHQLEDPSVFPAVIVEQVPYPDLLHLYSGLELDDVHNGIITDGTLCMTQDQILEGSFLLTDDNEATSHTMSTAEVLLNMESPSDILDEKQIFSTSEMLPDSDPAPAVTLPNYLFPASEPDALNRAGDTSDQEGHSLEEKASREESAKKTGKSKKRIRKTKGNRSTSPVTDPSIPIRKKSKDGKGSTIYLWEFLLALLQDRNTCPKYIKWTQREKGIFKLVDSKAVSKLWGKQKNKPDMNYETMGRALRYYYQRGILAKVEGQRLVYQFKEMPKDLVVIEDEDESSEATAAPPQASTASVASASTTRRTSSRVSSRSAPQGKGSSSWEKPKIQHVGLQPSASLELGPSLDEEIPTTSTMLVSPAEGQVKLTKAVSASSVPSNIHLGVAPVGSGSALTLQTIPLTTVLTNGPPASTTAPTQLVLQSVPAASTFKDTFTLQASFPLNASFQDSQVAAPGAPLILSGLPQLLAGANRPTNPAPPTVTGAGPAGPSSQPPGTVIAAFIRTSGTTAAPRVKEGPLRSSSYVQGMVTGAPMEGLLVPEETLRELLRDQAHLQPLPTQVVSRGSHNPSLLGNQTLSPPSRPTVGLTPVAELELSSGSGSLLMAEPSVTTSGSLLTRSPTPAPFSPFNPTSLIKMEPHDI
Outline: as §1

[6] = target: T3, ELK4 (Homo sapiens, UniProt P28324-2 1-405); conditions: protein: recombinant; tags: N-terminal GST; dsDNA, one strand shown
T3 sequence: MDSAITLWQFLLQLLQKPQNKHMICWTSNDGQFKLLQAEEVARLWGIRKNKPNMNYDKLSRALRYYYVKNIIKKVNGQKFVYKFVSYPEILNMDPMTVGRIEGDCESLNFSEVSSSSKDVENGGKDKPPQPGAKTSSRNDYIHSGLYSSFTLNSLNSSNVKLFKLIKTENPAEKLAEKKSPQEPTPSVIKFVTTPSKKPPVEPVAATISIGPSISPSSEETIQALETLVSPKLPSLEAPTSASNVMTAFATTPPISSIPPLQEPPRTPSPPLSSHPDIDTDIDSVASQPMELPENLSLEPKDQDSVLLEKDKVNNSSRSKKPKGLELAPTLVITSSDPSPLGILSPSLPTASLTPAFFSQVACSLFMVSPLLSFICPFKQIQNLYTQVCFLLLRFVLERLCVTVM
Outline: as §1

[7] = target: T4, ETV2 (Homo sapiens, UniProt O00321 1-342); conditions: protein: recombinant; tags: N-terminal GST; dsDNA, one strand shown
T4 sequence: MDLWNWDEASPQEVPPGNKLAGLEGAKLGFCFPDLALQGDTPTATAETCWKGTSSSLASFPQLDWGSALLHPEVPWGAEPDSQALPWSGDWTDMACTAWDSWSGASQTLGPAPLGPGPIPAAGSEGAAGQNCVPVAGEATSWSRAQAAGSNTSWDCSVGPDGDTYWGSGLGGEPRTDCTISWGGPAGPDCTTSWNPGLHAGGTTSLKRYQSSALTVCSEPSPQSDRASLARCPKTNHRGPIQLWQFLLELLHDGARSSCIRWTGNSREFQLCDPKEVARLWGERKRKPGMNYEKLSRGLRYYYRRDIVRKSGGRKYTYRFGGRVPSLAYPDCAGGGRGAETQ
Outline: as §1

[8] = target: T5, ELF3 (Homo sapiens, UniProt P78545 1-371); conditions: protein: recombinant; tags: N-terminal GST; dsDNA, one strand shown
T5 sequence: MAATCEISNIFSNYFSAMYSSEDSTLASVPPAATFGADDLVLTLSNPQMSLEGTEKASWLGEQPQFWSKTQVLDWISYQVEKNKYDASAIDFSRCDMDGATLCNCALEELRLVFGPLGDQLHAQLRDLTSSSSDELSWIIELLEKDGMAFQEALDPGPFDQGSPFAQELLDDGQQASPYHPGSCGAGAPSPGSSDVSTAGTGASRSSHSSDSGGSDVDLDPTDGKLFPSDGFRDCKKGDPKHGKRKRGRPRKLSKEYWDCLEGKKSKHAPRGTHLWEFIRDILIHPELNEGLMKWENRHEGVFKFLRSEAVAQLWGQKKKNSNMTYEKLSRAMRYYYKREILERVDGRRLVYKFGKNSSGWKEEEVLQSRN
Outline: as §1

[9] = target: CRX (Homo sapiens, UniProt O43186 1-299); conditions: protein: recombinant; tags: N-terminal GST; dsDNA, one strand shown
CRX, sequence (O43186 whole entry): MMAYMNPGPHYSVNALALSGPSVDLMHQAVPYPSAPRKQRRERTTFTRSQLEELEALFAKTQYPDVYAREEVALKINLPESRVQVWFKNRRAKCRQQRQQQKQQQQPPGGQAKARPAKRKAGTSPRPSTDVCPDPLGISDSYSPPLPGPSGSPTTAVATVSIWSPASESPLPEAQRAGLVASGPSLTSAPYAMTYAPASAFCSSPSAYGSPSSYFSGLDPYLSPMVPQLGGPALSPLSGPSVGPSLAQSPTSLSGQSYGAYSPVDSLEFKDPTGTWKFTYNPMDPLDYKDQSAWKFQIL
Outline: as §1

[10] = target: ETV1 (Homo sapiens, UniProt P50549 1-477); conditions: protein: recombinant; tags: N-terminal GST; dsDNA, one strand shown
ETV1, sequence (P50549 whole entry): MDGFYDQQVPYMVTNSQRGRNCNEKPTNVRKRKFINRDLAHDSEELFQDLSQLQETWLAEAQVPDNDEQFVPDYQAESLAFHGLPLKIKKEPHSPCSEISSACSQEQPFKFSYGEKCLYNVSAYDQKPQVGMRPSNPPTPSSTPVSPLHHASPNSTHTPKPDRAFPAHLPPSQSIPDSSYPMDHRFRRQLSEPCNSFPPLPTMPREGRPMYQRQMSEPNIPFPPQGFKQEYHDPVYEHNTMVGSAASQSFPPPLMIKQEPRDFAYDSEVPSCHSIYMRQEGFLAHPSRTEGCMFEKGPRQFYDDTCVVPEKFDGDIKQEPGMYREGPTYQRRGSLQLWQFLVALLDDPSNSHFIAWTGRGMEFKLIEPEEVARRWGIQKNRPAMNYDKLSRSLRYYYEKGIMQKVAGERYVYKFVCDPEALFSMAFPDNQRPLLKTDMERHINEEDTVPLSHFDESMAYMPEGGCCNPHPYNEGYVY
Outline: as §1

[11] = target: T6, ERF (Homo sapiens, UniProt P50548 1-548); conditions: protein: recombinant; tags: N-terminal GST; dsDNA, one strand shown
T6 sequence: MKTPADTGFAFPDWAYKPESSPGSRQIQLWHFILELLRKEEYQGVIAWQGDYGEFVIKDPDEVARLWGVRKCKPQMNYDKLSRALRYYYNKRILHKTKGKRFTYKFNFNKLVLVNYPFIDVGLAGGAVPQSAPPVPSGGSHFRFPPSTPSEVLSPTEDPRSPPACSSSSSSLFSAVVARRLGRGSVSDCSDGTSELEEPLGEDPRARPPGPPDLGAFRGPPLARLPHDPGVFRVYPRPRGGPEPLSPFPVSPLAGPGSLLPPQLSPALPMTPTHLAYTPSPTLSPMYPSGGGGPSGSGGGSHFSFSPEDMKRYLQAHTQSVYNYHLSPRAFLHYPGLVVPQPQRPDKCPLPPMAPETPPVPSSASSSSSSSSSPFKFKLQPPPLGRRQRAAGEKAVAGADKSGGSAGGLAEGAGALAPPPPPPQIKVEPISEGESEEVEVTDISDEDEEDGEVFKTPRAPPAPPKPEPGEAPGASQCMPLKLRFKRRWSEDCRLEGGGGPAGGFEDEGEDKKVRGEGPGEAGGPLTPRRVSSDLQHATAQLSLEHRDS
Outline: as §1

[12] = target: T7, ETV3L (Homo sapiens, UniProt Q6ZN32 1-361); conditions: protein: recombinant; tags: N-terminal GST; dsDNA, one strand shown
T7 sequence: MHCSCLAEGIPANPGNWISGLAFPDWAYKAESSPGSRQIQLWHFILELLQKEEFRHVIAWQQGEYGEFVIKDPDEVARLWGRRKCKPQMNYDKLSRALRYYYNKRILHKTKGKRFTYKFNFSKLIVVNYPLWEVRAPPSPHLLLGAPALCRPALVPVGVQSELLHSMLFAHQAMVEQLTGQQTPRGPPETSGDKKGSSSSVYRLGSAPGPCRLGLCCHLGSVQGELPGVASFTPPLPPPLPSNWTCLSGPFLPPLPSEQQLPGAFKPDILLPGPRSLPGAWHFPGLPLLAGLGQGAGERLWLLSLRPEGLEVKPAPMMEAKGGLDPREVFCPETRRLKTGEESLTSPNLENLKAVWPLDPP
Outline: as §1

[13] = target: T8, ETS2 (Homo sapiens, UniProt P15036 1-469); conditions: protein: recombinant; tags: N-terminal GST; dsDNA, one strand shown
T8 sequence: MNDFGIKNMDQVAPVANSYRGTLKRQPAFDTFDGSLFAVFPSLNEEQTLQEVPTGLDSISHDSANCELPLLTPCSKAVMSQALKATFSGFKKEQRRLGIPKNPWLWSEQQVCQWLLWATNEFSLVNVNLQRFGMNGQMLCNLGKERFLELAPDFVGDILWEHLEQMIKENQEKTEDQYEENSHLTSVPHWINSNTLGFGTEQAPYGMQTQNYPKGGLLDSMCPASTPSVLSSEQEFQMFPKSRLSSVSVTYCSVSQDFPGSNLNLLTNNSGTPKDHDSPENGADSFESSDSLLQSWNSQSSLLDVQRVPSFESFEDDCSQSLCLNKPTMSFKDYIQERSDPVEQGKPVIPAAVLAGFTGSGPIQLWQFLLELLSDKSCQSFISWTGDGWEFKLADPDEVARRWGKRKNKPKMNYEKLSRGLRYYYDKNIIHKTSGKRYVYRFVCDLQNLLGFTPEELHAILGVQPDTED
Outline: as §1

[14] = target: T9, SPDEF (Homo sapiens, UniProt O95238 1-335); conditions: protein: recombinant; tags: N-terminal GST; dsDNA, one strand shown
T9 sequence: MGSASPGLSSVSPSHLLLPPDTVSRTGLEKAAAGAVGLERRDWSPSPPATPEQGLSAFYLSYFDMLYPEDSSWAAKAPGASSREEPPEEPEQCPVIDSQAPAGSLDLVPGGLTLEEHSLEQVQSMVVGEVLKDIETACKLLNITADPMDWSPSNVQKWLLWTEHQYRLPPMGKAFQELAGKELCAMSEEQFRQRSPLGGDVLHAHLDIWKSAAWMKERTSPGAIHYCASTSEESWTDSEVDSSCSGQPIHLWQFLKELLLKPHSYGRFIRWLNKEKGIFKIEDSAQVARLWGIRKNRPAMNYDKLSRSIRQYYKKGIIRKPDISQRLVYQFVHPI
Outline: as §1

[15] = target: T10, ETV7 (Homo sapiens, UniProt Q9Y603 1-341); conditions: protein: recombinant; tags: N-terminal GST; dsDNA, one strand shown
T10 sequence: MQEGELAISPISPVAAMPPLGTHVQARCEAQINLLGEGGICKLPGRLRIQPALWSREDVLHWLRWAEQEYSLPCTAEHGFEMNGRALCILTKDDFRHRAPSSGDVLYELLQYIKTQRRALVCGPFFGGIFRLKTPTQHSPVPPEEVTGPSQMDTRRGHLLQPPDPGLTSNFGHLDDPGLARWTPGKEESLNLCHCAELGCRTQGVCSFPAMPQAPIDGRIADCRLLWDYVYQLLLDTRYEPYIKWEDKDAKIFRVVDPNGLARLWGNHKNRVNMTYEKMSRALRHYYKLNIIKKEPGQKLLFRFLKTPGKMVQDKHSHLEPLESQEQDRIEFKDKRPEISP
Outline: as §1

[16] = target: T11, ELF5 (Homo sapiens, UniProt Q9UKW6-2 1-255); conditions: protein: recombinant; tags: N-terminal GST; dsDNA, one strand shown
T11 sequence: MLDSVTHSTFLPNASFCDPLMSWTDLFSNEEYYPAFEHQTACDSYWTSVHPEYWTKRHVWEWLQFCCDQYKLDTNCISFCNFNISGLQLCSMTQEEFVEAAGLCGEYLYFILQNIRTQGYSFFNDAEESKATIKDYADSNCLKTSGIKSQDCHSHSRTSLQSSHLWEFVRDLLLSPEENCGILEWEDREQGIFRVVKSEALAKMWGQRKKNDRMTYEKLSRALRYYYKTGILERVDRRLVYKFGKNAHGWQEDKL
Outline: as §1

[17] = target: T12, ETV3 (Homo sapiens, UniProt P41162-2 1-143); conditions: protein: recombinant; tags: N-terminal GST; dsDNA, one strand shown
T12 sequence: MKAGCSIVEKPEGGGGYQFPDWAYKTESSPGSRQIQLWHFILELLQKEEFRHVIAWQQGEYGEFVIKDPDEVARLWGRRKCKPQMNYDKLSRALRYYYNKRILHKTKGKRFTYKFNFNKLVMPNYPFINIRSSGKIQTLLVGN
Outline: as §1

[18] = target: ETV6 (Homo sapiens, UniProt P41212 1-452); conditions: protein: recombinant; tags: N-terminal GST; dsDNA, one strand shown
ETV6, sequence (P41212 whole entry): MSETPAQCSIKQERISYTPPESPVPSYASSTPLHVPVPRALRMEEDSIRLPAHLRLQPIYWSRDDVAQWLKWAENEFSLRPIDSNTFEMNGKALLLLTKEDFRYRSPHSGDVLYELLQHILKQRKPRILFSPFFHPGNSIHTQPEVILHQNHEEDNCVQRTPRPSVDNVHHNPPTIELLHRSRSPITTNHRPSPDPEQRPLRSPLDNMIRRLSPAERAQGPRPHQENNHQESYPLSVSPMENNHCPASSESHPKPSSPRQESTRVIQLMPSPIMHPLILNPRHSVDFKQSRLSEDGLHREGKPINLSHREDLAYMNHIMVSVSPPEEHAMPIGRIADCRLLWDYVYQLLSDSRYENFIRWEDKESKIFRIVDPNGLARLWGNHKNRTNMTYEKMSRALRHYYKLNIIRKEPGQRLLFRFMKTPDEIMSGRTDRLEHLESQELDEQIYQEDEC
Outline: as §1

Which results are given for CTCGGC?
binding signal [1]: 1.29 fold enrichment (6-mer frequency, TF over GST control); binding signal [2]: 1.41 fold enrichment (6-mer frequency, TF over GST control); binding signal [3]: 1.31 fold enrichment (6-mer frequency, TF over GST control); binding signal [4]: 1.26 fold enrichment (6-mer frequency, TF over GST control); binding signal [5]: 1.56 fold enrichment (6-mer frequency, TF over GST control); binding signal [6]: 1.39 fold enrichment (6-mer frequency, TF over GST control); binding signal [7]: 1.34 fold enrichment (6-mer frequency, TF over GST control); binding signal [8]: 1.52 fold enrichment (6-mer frequency, TF over GST control); binding signal [9]: 1.13 fold enrichment (6-mer frequency, TF over GST control); binding signal [10]: 1.54 fold enrichment (6-mer frequency, TF over GST control); binding signal [11]: 1.34 fold enrichment (6-mer frequency, TF over GST control); binding signal [12]: 1.26 fold enrichment (6-mer frequency, TF over GST control); binding signal [13]: 1.31 fold enrichment (6-mer frequency, TF over GST control); binding signal [14]: 1.22 fold enrichment (6-mer frequency, TF over GST control); binding signal [15]: 1.34 fold enrichment (6-mer frequency, TF over GST control); binding signal [16]: 1.34 fold enrichment (6-mer frequency, TF over GST control); binding signal [17]: 1.36 fold enrichment (6-mer frequency, TF over GST control); binding signal [18]: 1.37 fold enrichment (6-mer frequency, TF over GST control)

Reference: article PMC7862700, “An all-to-all approach to the identification of sequence-specific readers for epigenetic DNA modifications on cytosine”
